The record followed here is PubChem BioAssay AID588346 (National Center for Advancing Translational Sciences (NCATS), 2011).

Records with an inconclusive call do not appear. The source made the active and inactive calls. Calls follow the shape of the dose curve; as a rule, active = well fitted curve in the direction sought with a large enough effect; inconclusive = small, poorly fitted or top-dose-only effect, or another doubt; inactive = no such curve, though single readings can be large or run the other way.

This experiment is described as follows: qHTS Assay for Inhibitors of Histone Lysine Methyltransferase G9a: Hit Confirmation in b-rIgG Counterscreen. The conditions noted are these: AlphaScreen b-rIgG bead counterscreen, signal interference; series mostly up to 55.7 µM; activity change, negative = inhibition: at the top concentration. From the text:
Methylated lysines, on the N-terminal tails of histone proteins serve as epigenetic markers to recruit factors that can then modify local chromatin structure to lead to functional consequences. G9a and other members of the SUV39 family of the SET domain-containing superfamily of histone lysine methyltransferases (HMT) have been identified to specifically methylate Lys9 of histone H3 (H3K9). G9a catalyzes the mono- and di-methylation of H3K9 in mammalian euchromatic regions, where the resulting H3K9me2 is indicative of transcriptional repression. […] The inhibition of G9a will result in transcriptional activation and work synergistically with DNA methyltransferase and histone deacetylase inhibitors, to kill cancer cells. This qHTS assay for identification of G9a inhibitors is a chemiluminescence based AlphaScreen (PerkinElmer). Methylation of biotinylated-histone peptide is measured through specific antibody-based detection, in conjunction with streptavidin-coated donor and anti-IgG antibody-coated acceptor beads. The method is particularly well suited for detection of inhibitors acting by the desired histone peptide competitive mechanism and is applicable to testing other HMTs. Although AlphaScreen has significant advantages with its utility in a variety of epigenetic target assays, the primary screening data provided in this deposition should be used with caution due to the prevalence of screening artifacts. Because an AlphaScreen counterscreen is highly recommended to be run against any putative actives to eliminate non specific artifacts, this assay was used as a counterscreen. Quinn et al. A chemiluminescence-based method for identification of histone lysine methyltransferase inhibitors. Mol Biosyst 6(5): 782-8. 2010. PMID: 20567762 [2] Baell,Holloway. New substructure filters for removal of pan assay interference compounds (PAINS) from screening libraries and for their exclusion in bioassays. J Med Chem. 53(7):2719-40. 2010. PMID: 20131845 NIH Chemical Genomics Center [NCGC] NIH Molecular Libraries Probe Production Network [MLPCN] MLPCN Grant: MH084681-02 Assay Submitter (PI): Structural Genomic Consortium - Toronto, Peter Brown
Biotinylated rabbit-IgG (b-rIgG) (Santa Cruz Biotechnology, Inc., Santa Cruz, CA) was added to 1,536-well plates in a 3 uL dispense. Compounds were added in a 23 nL pin-transfer step, and plates were incubated at room temperature for 15 min. Streptavidin-coated donor and anti-rIgG acceptor AlphaScreen beads were added (1 uL) for final concentrations of 20 ug/mL each bead and 1 nM b-rIgG, and plates read on the Envision after a 15 min incubation at room temperature in the dark.
On the technique in general: In qHTS, concentration-response curves come from the screen itself.
On to `O=C1NC(=O)N(CCc2ccc(F)cc2)C(=O)/C1=C/C=C/c1ccccc1`, for which the “activity change, negative = inhibition” value was -5.53% (inactive). In the case of `Oc1ccc2c3c1O[C@H]1[C@@H](O)CC[C@@]4(O)C(C2)N(CC2CCC2)CCC314` (some centres not stated), the “activity change, negative = inhibition” value is -11.1% (inactive). The same measure for `CN1CSC(=S)N(C)C1`: 17% (inactive); for `CCCN(CCC)CCc1c[nH]c2ccc(C(N)=O)cc12`: 62.1% [at 114 µM] (inactive); for `NCCc1c[nH]c2ccc(O)cc12`: -25.5% (inactive). The same measure for `C/C(O)=C(\C#N)C(=O)Nc1cc(Br)ccc1Br`: 23.4% (inactive); for `COc1ccc(OC)c(N2C(=O)NC(=O)/C(=C\c3ccc([N+](=O)[O-])s3)C2=O)c1`: 0.425% (inactive).
